Screening data: PubChem BioAssay, National Center for Advancing Translational Sciences (NCATS)
WRN helicase inh – WRN helicase (human) inhibition; Q14191; WRN helicase unwinding, fluorescent forked duplex, kinetic; Potency, µM (doses to about 114 µM), hits mostly inhibitors; 360,000 compounds, 0.46% hits; AID 651768; also: nearly all actives have a fitted effect of over 55% in size
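Primary qHTS, 1536-well format. 20 nM WRN + compound, 15 min RT; start with 100 nM forked fluorophore/quencher duplex, 2 mM ATP (final); kinetic read ex 525/em 598 nm.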
PI5P4K alpha inh – inhibitors of human PI5P4K alpha; P48426; PI5P4Kalpha enzyme, ADP-Glo luminescence, 60 min; active compounds read low; max response, %; 330,000 compounds, 1.2% hits; AID 652105; active = max response of -50% or lower; inconclusive = between -30% and -50%; inactive = -30% or higher; also: value at the top dose of about 77 µM
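Enzyme plus substrate dispensed, test compounds pinned in, then ATP (5 microM final) added. After 60 min at RT, ADP-Glo reagent 1 for 45 min and reagent 2 for 30 min preceded luminescence imaging.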
Tb PFK inh – T. brucei PFK enzyme inhibition; O15648; T. brucei PFK, ADP-Glo luminescence; Potency, µM (titrated, usually from 57.5 µM), hits mostly inhibitors; 330,000 compounds, 0.17% hits; also: nearly all actives have a fitted effect of over 60% in size
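Compounds were pin-transferred as a titration series up to 57 uM into substrate buffer (0.5 mM F6P, 0.1 mM ATP, pH 8.0), then 1.25 nM PFK was added and reactions ran 45 min before ADP-Glo detection.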
TDP1 block – TDP1 (human) enzyme inhibition. recombinant TDP1, AlphaScreen DNA substrate cleavage. Potency, µM (series often up to 130 µM), actives largely listed as inhibitors. 350,000 compounds, 0.28% hits; also: nearly all actives have a fitted effect of over 40% in size
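Signal: AlphaScreen proximity between streptavidin donor and anti-FITC acceptor beads on intact substrate. Reaction: Tdp1 1 nM, substrate 15 nM final, 5 min RT after 15 min compound preincubation.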
Tb PGK inh – blocks T. brucei phosphoglycerate kinase. PGK/GAPDH coupled, Kinase-Glo luminescence, 60 min. Potency, µM (titrated, usually from 57.5 µM), hits mostly inhibitors. 380,000 compounds, 0.043% hits. AID 602233; also: nearly all actives have a fitted effect of over 60% in size
Target sequence (P07378 whole entry, looked up): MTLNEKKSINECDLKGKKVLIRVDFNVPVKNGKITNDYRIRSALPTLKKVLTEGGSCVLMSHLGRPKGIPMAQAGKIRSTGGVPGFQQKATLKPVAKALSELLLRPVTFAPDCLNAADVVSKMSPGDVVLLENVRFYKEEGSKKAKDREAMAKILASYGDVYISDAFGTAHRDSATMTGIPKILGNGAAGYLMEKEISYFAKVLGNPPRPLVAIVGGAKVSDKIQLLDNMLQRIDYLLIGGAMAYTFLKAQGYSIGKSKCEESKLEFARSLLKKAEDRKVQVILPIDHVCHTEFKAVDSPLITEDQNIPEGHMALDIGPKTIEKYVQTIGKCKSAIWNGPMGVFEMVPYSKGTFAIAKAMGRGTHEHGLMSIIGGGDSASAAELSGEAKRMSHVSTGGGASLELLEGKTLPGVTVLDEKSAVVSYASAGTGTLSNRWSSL
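Luminescent ATP detection (Kinase-Glo Plus) follows a 60-minute room-temperature incubation, with wells lacking PGK as controls. Buffer: 100 mM TEA (pH 7.6), 5 mM MgCl2, 0.01% Tween-20. Coupling enzyme GAPDH (100 nM final) supplies unstable 1,3-BPG in-well.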
FEN1 inhibitor – blocks human flap endonuclease 1; P39748; Recombinant FEN1 flap cleavage, fluorescence, 15 min; Potency, µM (top dose mostly 114 µM), usual class: inhibitors; 390,000 compounds, 0.35% hits; AID 588795; also: nearly all actives have a fitted effect of over 65% in size
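Nuclease activity of 10 nM FEN1 was measured after 15 min of room-temperature exposure to titrated compounds, by adding 50 nM flap substrate and reading plates at 0 and 15 min.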
Large screens that a line does not name were inactive. In the library only some 1.5% were active in any assay of this set; here they are far more common. Unless noted, calls follow the shape of the dose curve; as a rule, active = well fitted curve in the direction sought with a large enough effect; inconclusive = small, poorly fitted or top-dose-only effect, or another doubt; inactive = no such curve, though single readings can be large; an effect the other way counts as inactive or inconclusive.

Cc1ccc(C(=O)NCc2ccco2)cc1	TDP1 block 3.2µM
COc1ccc(CCNCC(=O)Nc2ccc(C)c(Br)c2)cc1OC	none (no result: TDP1 block)
Cc1ccc(N=C2NC(=O)/C(=C/c3cccn3C)S2)cc1	none
COc1cc(/C=C2\C(=O)ON=C2c2ccccc2)cc(Br)c1O	WRN helicase inh inconclusive, PI5P4K alpha inh -85, FEN1 inhibitor inconclusive (no result: TDP1 block)
CCOc1ccc(N)c(SSc2cc(OCC)ccc2N)c1	PI5P4K alpha inh inconclusive, FEN1 inhibitor inconclusive (no result: TDP1 block)
Cc1c(P(=S)(c2ccccc2)c2ccccc2)c2ccccc2n1CCc1ccccc1	none (no result: WRN helicase inh, PI5P4K alpha inh, Tb PFK inh, Tb PGK inh, FEN1 inhibitor)
CC1(c2nnc(Cc3ccccc3)o2)CC(c2ccccc2[N+](=O)[O-])=NO1 (centres undefined)	PI5P4K alpha inh -51
C[C@@H]1Cc2c(O)c(O)cc(O)c2C(=O)O1	FEN1 inhibitor 56µM (no result: TDP1 block)
CC1=NOC(=O)/C1=C\c1ccc(-c2ccccc2Br)o1	WRN helicase inh 56.2µM, PI5P4K alpha inh inconclusive, Tb PFK inh inconclusive, FEN1 inhibitor 39.8µM
COc1ccc(O)c(-c2nc3ccccc3c(=O)n2Cc2ccccc2)c1	none (no result: WRN helicase inh, PI5P4K alpha inh, Tb PFK inh, Tb PGK inh, FEN1 inhibitor)
S=c1ncc2[nH]c(=S)[nH]c2[nH]1	WRN helicase inh inconclusive, PI5P4K alpha inh -84 (no result: Tb PFK inh, TDP1 block)
Cc1ccc(C)c(S(=O)(=O)Nc2ccc(O)c3ccccc23)c1	FEN1 inhibitor inconclusive (no result: TDP1 block)
O=S(=O)(c1ccc2c(c1)OCCO2)C1CCN(S(=O)(=O)c2c(F)cccc2F)CC1	none (no result: WRN helicase inh, PI5P4K alpha inh, Tb PFK inh, Tb PGK inh, FEN1 inhibitor)
CCOc1ccc(NC(=O)c2nc(S(=O)(=O)Cc3ccc(F)cc3)ncc2Cl)cc1	none (no result: WRN helicase inh, PI5P4K alpha inh, Tb PFK inh, TDP1 block, Tb PGK inh)
Cc1ccc(C(C2=C(O)CC(C)(C)CC2=O)C2C(=O)CC(C)(C)CC2=O)s1 (centres undefined)	WRN helicase inh 56.2µM, PI5P4K alpha inh inconclusive
Cc1ccc(Nc2nnc(SC/C(O)=C(\C#N)c3nc4ccccc4[nH]3)s2)c(C)c1	PI5P4K alpha inh -60
O=Cc1ccc(-c2cccs2)s1	none (no result: Tb PFK inh, TDP1 block)
COc1ccc(C2c3c(nc(Cc4ccccc4)[nH]c3=O)Oc3ccc4ccccc4c32)cc1OC (centres undefined)	none (no result: WRN helicase inh, PI5P4K alpha inh, Tb PFK inh, Tb PGK inh, FEN1 inhibitor)
CS(=O)(=O)c1ccc(N)c(SSc2cc(S(C)(=O)=O)ccc2N)c1	PI5P4K alpha inh -81, Tb PFK inh inconclusive, FEN1 inhibitor inconclusive
O=C(C[n+]1csc2ccccc21)c1ccc(O)c(O)c1	FEN1 inhibitor 50µM (no result: WRN helicase inh, PI5P4K alpha inh, Tb PFK inh, TDP1 block, Tb PGK inh)
COc1ccc(COC(=O)N/N=C2/C[C@@H](O)[C@@H](O)[C@@H]3[C@@H]4C(=O)N(C5CCCCC5)C(=O)[C@H]4CC[C@@H]23)cc1	none (no result: WRN helicase inh, PI5P4K alpha inh, Tb PFK inh, Tb PGK inh, FEN1 inhibitor)
COc1cc(/C=N/NC(=O)c2cccnc2)ccc1OC(=O)c1ccc([N+](=O)[O-])cc1	WRN helicase inh inconclusive, TDP1 block 44.7µM
CCS(=O)(=O)C1=NN2C(=N)/C(=C\c3ccc(SCc4ccco4)o3)C(=O)N=C2S1	WRN helicase inh 56.2µM, PI5P4K alpha inh -91.0, Tb PFK inh inconclusive, Tb PGK inh inconclusive, FEN1 inhibitor 44.7µM
CCOC(=O)N1CCC(N2Cc3cccc(C(=O)NCc4ccc5c(c4)OCO5)c3C2=O)CC1	Tb PFK inh inconclusive, TDP1 block 50.1µM
CN(C)c1ccc(C(=C2C=CC(=[N+](C)C)C=C2)c2ccc(N(C)C)cc2)cc1	FEN1 inhibitor 39.8µM (no result: WRN helicase inh, PI5P4K alpha inh, Tb PFK inh, Tb PGK inh)
O=C(O)CCc1ccc(S(=O)(=O)Nc2cc(C(F)(F)F)ccc2N2CCCC2)cc1	WRN helicase inh inconclusive, PI5P4K alpha inh inconclusive, TDP1 block 18µM
COc1ccc(CC(=O)n2[nH]c(=O)ccc2=O)cc1OC	WRN helicase inh 22µM, PI5P4K alpha inh inconclusive
C=CC(=O)Nc1cccc(Nc2nc(N[C@H]3CC[C@H](N(C)C)CC3)nc3c2ncn3C(C)C)c1	WRN helicase inh inconclusive, FEN1 inhibitor 50µM (no result: Tb PFK inh, TDP1 block)
O=C(C[N+]1(CCc2ccccc2)CCOCC1)c1cccc([N+](=O)[O-])c1	none (no result: WRN helicase inh, PI5P4K alpha inh, Tb PFK inh, TDP1 block, Tb PGK inh)
CCCCCCCC#Cc1ccccc1/C=N/S(=O)c1ccc(C)cc1 (centres undefined)	PI5P4K alpha inh -100.0, FEN1 inhibitor inconclusive
COc1ccc(C(C)=NNc2ccc([N+](=O)[O-])cc2S(=O)(=O)Nc2ccccc2C(=O)O)c(OC)c1	PI5P4K alpha inh inconclusive
COC(=O)c1ccc(S(=O)(=O)N2CCCCCC2)cc1	none (no result: PI5P4K alpha inh)
O=c1cc(-c2ccc(O)cc2)oc2c(O)c(O)c(O)c(O)c12	WRN helicase inh 7.1µM, Tb PGK inh 4.5µM, FEN1 inhibitor 20µM (no result: TDP1 block)
CC(=O)/C(N=Nc1ccc(C(=O)O)cc1[N+](=O)[O-])=C(\C)O	PI5P4K alpha inh -73 (no result: TDP1 block)
